Results filed as inconclusive are left out. Calls of active or inactive are those of the source. Unless noted, the call rests on the fitted dose curve.
Columns and labels:
[1] = Nuclear factor erythroid 2-related factor 2/antioxidant responsive element (Nrf2/ARE) small molecule agonists: qHTS cell viability counter screen in human keratinocytes (AID 1919968; active means well fitted curve in the direction sought with a large enough effect in the repeat runs; an effect the other way counts as inactive or inconclusive; further: nearly all actives have a fitted effect of over 55% in size)
Outline: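 Seed 1,500 KeratinoSens cells per well, then incubate 5 h at 37 C/5% CO2. Add compounds in DMSO and incubate 23 h. Add CellTiter-Fluor, wait 1 h and read fluorescence.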

[2] = Nuclear factor erythroid 2-related factor 2/antioxidant responsive element (Nrf2/ARE) small molecule agonists: luciferase reporter gene qHTS assay in human keratinocytes (AID 1919969); further: nearly all actives have a fitted effect of over 35% in size
[3] = molecular target: KiSS-1 receptor (Homo sapiens) (UniProt Q969F8); experiment: Human kisspeptin (KISS1R) small molecule agonists, calcium flux assay in KISS1R-HEK293 cells (AID 1920064; active means well fitted curve in the direction sought with a large enough effect in the repeat runs; an effect the other way counts as inactive or inconclusive)
Outline: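 Cells plated and incubated 18 h; dye added, 1 h at 37 C; compounds in DMSO pinned in; signal read at 480/540 nm every second for 3 min. Each compound tested at 15 concentrations in triplicate.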

[4] = G protein-coupled receptor (GPCR) small molecule agonists, calcium flux assay: HEK293 wild type cell line counter screen (AID 1920065)
Outline: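 Counter-screen of the Tox21 10K library for non-specific calcium release: dye-loaded cells received compounds in DMSO and were monitored by kinetic fluorescence (480/540 nm, 3 min). Fifteen concentrations, run in triplicate.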

[5] = p53 small molecule agonists, cell-based qHTS assay with human liver microsomes (AID 1963577);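 further: p53 response element beta-lactamase reporter cells with liver microsomes plus NADPH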
Outline: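 16 h, 37 C exposure of p53RE-bla cells to compounds with human liver microsomes and NADPH (0.5 mg/mL final each); detection via LiveBLAzer mixture, 2 h dark at room temperature.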

[6] = p53 small molecule agonists, cell-based qHTS assay with rat liver microsomes (AID 1963578)
Outline: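 With rat liver microsomes and NADPH present (0.5 mg/mL final each), p53RE-bla cells are treated with compound for 16 h at 37 C. LiveBLAzer detection mixture is then applied for 2 h at room temperature in the dark.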

[7] = p53 small molecule agonists, cell-based qHTS assay with human liver microsomes: qHTS cell viability counter screen (AID 1963579); further: nearly all actives have a fitted effect of over 45% in size
Outline: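 In this multiplexed counter screen, the reporter plates were subsequently treated with CellTiter-Glo so that cell viability, reflected by luminescence, could be recorded for p53RE-bla cells dosed 16 h with compounds under microsomal activation (HLM and NADPH).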

[8] = p53 small molecule agonists, cell-based qHTS assay with rat liver microsomes: qHTS cell viability counter screen (AID 1963580); further: nearly all actives have a fitted effect of over 45% in size
Outline: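 p53RE-bla HCT-116 cells (4,000/well) rested 5 h at 37 C, then given Tox21 compounds in DMSO with rat liver microsomes (0.5 mg/mL final) plus NADPH (0.5 mg/mL final) for 16 h at 37 C. Viability read by CellTiter-Glo luminescence after 30 min at room temperature.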

[9] = p53 small molecule agonists, cell-based qHTS assay: qHTS cell viability counter screen (AID 1963581); further: nearly all actives have a fitted effect of over 45% in size
Outline: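 Cells: HCT-116 with p53 response element-driven beta-lactamase. Treatment: 16 h, 37 C, compounds in DMSO. Read: CellTiter-Glo luminescence after 30 min RT.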

[10] = p53 small molecule agonists, cell-based qHTS assay (AID 1963582; active means well fitted activation curve with a large enough effect in the signal ratio in the repeat runs, not every such curve was filed as active; the % refers to the signal ratio)
Outline: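 Quantitative HTS in p53RE-bla cells: after a 5 h settling period, compounds delivered in DMSO were left on cells for 16 h at 37 C, and reporter induction was measured as fluorescence following 2 h substrate loading.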

[11] = molecular target: 5-hydroxytryptamine receptor 2A (Homo sapiens) (UniProt P28223); experiment: 5-hydroxytryptamine receptor 2A (HTR2A) small molecule antagonists, cell-based qHTS assay (AID 1963586); further: nearly all actives have a fitted effect of over 45% in size
Outline: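 Antagonist-mode intracellular calcium assay: DOI (4 nM) added after 5 min compound pre-incubation at room temperature to dye-loaded HTR2A-CHO cells. Fluorescence followed for 3 min, sampled every second.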

[12] = molecular target: 5-hydroxytryptamine receptor 2A (Homo sapiens) (UniProt P28223); experiment: 5-hydroxytryptamine receptor 2A (HTR2A) small molecule agonists, cell-based qHTS assay (AID 1963587); further: nearly all actives have a fitted effect of over 30% in size
Outline: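 HTR2A-CHO cells, plated 18 h at 37 C/5% CO2, dye-loaded 1 h at 37 C; compounds in DMSO added by pin tool (agonist mode). Intracellular calcium flux read as kinetic fluorescence on FDSS over 2 min at 1 s intervals.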

[13] = molecular target: Muscarinic acetylcholine receptor M1 (Homo sapiens) (UniProt P11229); experiment: Cholinergic receptor muscarinic 1 (CHRM1) small molecule antagonists, cell-based qHTS assay (AID 1963588); further: nearly all actives have a fitted effect of over 40% in size
Outline: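 CHRM1-CHO calcium-flux assay, antagonist mode. Cells were seeded 18 h, dye-loaded 1 h at 37 C and given compound for 5 min at RT, then acetylcholine was added at 50nM. FDSS fluorescence was read 3 min; 15 concentrations, three runs.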

[14] = molecular target: Muscarinic acetylcholine receptor M1 (Homo sapiens) (UniProt P11229); experiment: Cholinergic receptor muscarinic 1 (CHRM1) small molecule agonists, cell-based qHTS assay (AID 1963589); further: nearly all actives have a fitted effect of over 35% in size
Outline: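 Agonist-mode qHTS in CHO cells stably carrying human muscarinic M1. Intracellular calcium is tracked by fluorescence every second after compound transfer; each compound runs at 15 concentrations in three independent runs.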

[15] = cAMP Responsive Elements (CRE) small molecule agonists, cell-based qHTS assay (AID 1963590)
Outline: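 Agonist mode qHTS in CRE-bla HEK 293T cells: compounds dosed from DMSO for 3 h at 37 C/5% CO2, followed by LiveBLAzer B/G FRET substrate for 2 h at room temperature.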

[16] = cAMP Responsive Elements (CRE) small molecule antagonists, cell-based qHTS assay (AID 1963591; active means well fitted inhibition curve with a large enough effect in the signal ratio in the repeat runs, not every such curve was filed as active; the % refers to the signal ratio)
Outline: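 Antagonist mode: test compounds are co-incubated with the adenylyl cyclase activator NKH477 (0.25 uM final) on CRE-bla HEK293T cells for 3 h at 37 °C, followed by LiveBLAzer substrate loading.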

[17] = molecular target: Beta-2 adrenergic receptor (Homo sapiens) (UniProt P07550); experiment: Adrenergic beta2 receptor (ADRB2) small molecule antagonists, cell-based qHTS assay (AID 1963592); further: series mostly up to about 92 µM; nearly all actives have a fitted effect of over 50% in size
Outline: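 Cells (CHO, stable ADRB2 overexpression) incubated 18-20hr at 37C; compounds added from DMSO; agonist mix (1nM isoproterenol, 100uM IBMX, 25uM Ro-20-1724) added; 0.5hr RT; d2-cAMP and anti-cAMP-cryptate added; 1hr RT; 665/615 nm read.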

[18] = molecular target: D(2) dopamine receptor (Homo sapiens) (UniProt P14416); experiment: Dopamine D2 receptor (DRD2) small molecule agonists, cell-based qHTS assay (AID 1963594); further: nearly all actives have a fitted effect of over 35% in size
Outline: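 HEK293 cells stably expressing DRD2 were cultured 24 h at 37 C, then given Ro20-1724 (0.1 mM final) and compounds for 10 min at room temperature. NKH477 (200nM) was then added for 30 min. cAMP was read by HTRF.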

[19] = molecular target: D(2) dopamine receptor (Homo sapiens) (UniProt P14416); experiment: Dopamine D2 receptor (DRD2) small molecule antagonists, cell-based qHTS assay (AID 1963595; active means well fitted inhibition curve with a large enough effect in the signal ratio in the repeat runs, with a control signal flat; the % refers to the signal ratio)
Outline: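 Readout: HTRF cAMP, cAMP-d2 competing with cellular cAMP for anti-cAMP cryptate, read after 1 h. Cells: DRD2-HEK293. Conditions: 0.1 mM Ro20-1724, 12 nM quinpirole, 200 nM NKH477, 30 min RT.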

[20] = molecular target: Beta-2 adrenergic receptor (Homo sapiens) (UniProt P07550); experiment: Adrenergic beta2 receptor (ADRB2) small molecule agonists, cell-based qHTS assay (AID 1963593);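 further: CHO cells stably overexpressing human ADRB2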
Outline: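 CHO cells stably over-expressing ADRB2 were plated overnight at 37C, then dosed with compounds plus a stimulation mix containing 100uM IBMX and 25uM Ro-20-1724 for 0.5hr at room temperature. cAMP was measured by HTRF competition, 1hr.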

Measured: Potency

Sequence of 5-hydroxytryptamine receptor 2A (Homo sapiens) (P28223 whole entry, looked up): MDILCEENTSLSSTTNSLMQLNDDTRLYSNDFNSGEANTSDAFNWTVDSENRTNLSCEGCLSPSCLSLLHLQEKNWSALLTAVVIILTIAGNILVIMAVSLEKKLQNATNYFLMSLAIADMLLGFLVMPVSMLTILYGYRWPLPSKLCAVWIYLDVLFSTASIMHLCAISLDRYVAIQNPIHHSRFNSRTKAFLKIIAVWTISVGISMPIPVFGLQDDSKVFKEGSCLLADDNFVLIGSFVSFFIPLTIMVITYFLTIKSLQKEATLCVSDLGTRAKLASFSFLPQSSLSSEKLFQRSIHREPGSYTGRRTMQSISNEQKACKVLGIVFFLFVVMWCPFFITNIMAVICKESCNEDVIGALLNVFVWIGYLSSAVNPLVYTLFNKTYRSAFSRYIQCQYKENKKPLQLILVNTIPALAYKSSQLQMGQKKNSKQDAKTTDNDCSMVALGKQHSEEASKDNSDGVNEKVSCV
Sequence of D(2) dopamine receptor (Homo sapiens) (P14416 whole entry, looked up): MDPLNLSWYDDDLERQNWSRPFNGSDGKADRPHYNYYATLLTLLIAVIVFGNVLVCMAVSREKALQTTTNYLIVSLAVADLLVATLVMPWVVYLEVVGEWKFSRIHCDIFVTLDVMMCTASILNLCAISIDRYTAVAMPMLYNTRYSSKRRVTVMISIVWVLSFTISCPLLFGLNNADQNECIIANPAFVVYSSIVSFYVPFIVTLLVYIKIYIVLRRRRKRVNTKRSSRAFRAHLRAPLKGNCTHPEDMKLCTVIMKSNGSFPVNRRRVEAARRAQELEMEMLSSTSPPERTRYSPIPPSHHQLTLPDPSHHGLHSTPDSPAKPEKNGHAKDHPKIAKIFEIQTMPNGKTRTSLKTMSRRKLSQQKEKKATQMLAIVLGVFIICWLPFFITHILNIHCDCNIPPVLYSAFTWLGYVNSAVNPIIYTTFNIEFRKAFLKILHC
Sequence of Beta-2 adrenergic receptor (Homo sapiens) (P07550 whole entry, looked up): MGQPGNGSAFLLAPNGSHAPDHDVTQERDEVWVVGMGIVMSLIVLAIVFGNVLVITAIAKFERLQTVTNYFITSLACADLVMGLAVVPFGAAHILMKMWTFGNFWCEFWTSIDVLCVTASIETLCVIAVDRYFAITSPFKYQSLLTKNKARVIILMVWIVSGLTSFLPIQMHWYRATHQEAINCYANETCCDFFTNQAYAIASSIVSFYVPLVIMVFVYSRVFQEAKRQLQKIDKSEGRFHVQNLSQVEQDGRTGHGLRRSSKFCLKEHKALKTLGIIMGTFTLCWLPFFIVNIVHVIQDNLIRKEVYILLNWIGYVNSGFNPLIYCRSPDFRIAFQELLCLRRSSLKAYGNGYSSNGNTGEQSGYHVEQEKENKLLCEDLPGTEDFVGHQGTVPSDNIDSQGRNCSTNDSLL
Sequence of KiSS-1 receptor (Homo sapiens) (Q969F8 whole entry, looked up): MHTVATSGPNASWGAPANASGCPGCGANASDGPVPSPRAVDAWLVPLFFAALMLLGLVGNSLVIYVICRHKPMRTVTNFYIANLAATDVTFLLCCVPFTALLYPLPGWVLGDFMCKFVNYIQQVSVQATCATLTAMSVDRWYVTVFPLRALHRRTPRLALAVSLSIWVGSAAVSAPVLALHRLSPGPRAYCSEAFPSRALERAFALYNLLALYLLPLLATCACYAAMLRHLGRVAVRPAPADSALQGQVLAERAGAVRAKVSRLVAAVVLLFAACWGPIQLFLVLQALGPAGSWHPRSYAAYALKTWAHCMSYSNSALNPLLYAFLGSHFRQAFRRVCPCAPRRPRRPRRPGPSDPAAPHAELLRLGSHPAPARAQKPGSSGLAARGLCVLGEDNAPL
Sequence of Muscarinic acetylcholine receptor M1 (Homo sapiens) (P11229 whole entry, looked up): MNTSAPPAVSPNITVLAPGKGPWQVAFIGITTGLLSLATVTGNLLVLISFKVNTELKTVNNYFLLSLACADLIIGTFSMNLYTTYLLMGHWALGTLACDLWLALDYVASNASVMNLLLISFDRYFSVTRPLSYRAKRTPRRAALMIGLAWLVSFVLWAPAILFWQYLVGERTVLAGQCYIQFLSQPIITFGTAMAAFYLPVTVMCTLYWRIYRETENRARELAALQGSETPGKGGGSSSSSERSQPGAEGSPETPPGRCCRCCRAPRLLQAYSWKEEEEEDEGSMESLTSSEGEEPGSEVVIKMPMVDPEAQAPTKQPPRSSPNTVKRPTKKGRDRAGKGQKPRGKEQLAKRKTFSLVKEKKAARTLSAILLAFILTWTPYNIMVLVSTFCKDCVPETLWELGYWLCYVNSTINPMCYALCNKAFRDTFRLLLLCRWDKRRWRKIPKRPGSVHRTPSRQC

C=C(C)C(=O)OCCOC(=O)C(=C)C
inactive: [1] | [2] | [3] | [4] | [5] | [6] | [7] | [8] | [9] | [10] | [11] | [12] | [13] | [14] | [15] | [16] | [17] | [18] | [19]

C=CCCCCCCCCC(=O)O
inactive: [1] | [2] | [3] | [4] | [5] | [6] | [7] | [8] | [9] | [10] | [11] | [12] | [13] | [14] | [16] | [17] | [20] | [18] | [19]

O=C(Cl)c1cccc(C(=O)Cl)c1
inactive: [1] | [2] | [3] | [4] | [5] | [6] | [7] | [8] | [9] | [10] | [11] | [12] | [13] | [14] | [15] | [16] | [17] | [18] | [19]

CC(O)CO (stereo unspecified)
inactive: [1] | [2] | [3] | [4] | [5] | [6] | [7] | [8] | [9] | [10] | [15] | [16] | [17] | [20] | [18] | [19]

C=CC(C)CCCC(C)(C)O (stereo unspecified)
inactive: [1] | [2] | [3] | [4] | [5] | [6] | [7] | [8] | [9] | [11] | [12] | [13] | [14] | [15] | [16] | [17] | [20] | [18] | [19]

C[Si](C)(C)O[Si](C)(C)C
inactive: [1] | [2] | [3] | [4] | [6] | [7] | [8] | [9] | [10] | [11] | [12] | [13] | [14] | [15] | [16] | [17] | [20] | [18] | [19]
